Assay results from the supplement of paper PMC10127200.
Where a name gives a salt, the structure may show the parent alone.

Experiments:
Test in all cases: Euclidean distance of Cell Painting phenotypic profile (signed KS, 77 features) to DMSO centroid (dimensionless distance); 5 or 10 uM (library dependent); higher = stronger phenotypic change vs DMSO (phenoactivity)
Details in all cases: 48 h
[1] = test system: 786-O
How it was run: (§1)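 Phenoactivity is computed as Euclidean distance to the median vehicle profile. The profiles, drawn from 77 Harmony features scored as signed Kolmogorov-Smirnov statistics versus same-plate vehicle wells, were corrected for plate position, correlation-weighted and replicate-averaged at the top dose. Stained cells were imaged confocally at 20X (9 fields/well) after 48 h with library compounds at 10 or 5 uM, 0.1% DMSO final, in five cancer lines and a healthy fibroblast line.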

[2] = test system: A549
How it was run: as §1

[3] = test system: DU145
How it was run: as §1

[4] = test system: FB
How it was run: as §1

[5] = test system: HEPG2
How it was run: as §1

[6] = test system: OVCAR4
How it was run: as §1

Compound	Euclidean distance [1]	Euclidean distance [2]	Euclidean distance [3]	Euclidean distance [4]	Euclidean distance [5]	Euclidean distance [6]
O=C(O)Cc1cc(I)c(Oc2ccc(O)c(I)c2)c(I)c1 [Tiratricol]	0.855	0.554	0.644	0.597	0.536	0.847
CN[C@@H]1[C@H](O[C@H]2[C@H](O[C@H]3[C@H](O)[C@@H](O)[C@H](NC(=N)N)[C@@H](O)[C@@H]3NC(=N)N)O[C@@H](C)[C@]2(O)CO)O[C@@H](CO)[C@H](O)[C@H]1O [Dihydrostreptomycin sulfate]	0.936	1.12	0.563	1.25	0.549	1.33
Cn1c(Nc2ccc(C(F)(F)F)cc2)nc2cc(Oc3ccnc(-c4ncc(C(F)(F)F)[nH]4)c3)ccc21	1.98	1.97	1.46	3.86	1.24	1.5
CCN(CC)CCOCCOC(=O)C1(c2ccccc2)CCCC1 [Pentoxyverine Citrate]	0.795	0.55	0.661	0.588	0.353	0.939
C=CC(=O)Nc1cccc(Oc2nc(Nc3ccc(N4CCN(C)CC4)cc3)nc3ccsc23)c1	4.18	3.94	2.73	3.64	3.85	3.57
CC(C)(C)[C@H]1CC[C@H](CC2=C(O)C(=O)c3ccccc3C2=O)CC1 [Buparvaquone]	1.16	1.1	1.17	0.844	0.483	1.44
NNC(=O)c1ccncc1 [Isoniazid]	1.4	1.36	0.961	1.16	0.573	0.885
CCCCOCCOCCOCc1cc2c(cc1CCC)OCO2 [Piperonyl butoxide]	0.659	1.99	0.875	0.892	1.06	1.04
COc1cc(Nc2c(C#N)cnc3cc(OCCCN4CCN(C)CC4)c(OC)cc23)c(Cl)cc1Cl [Bosutinib (SKI-606)]	3.85	3.56	2.93	3.66	3.22	4.14
Cc1cc(C(=O)Nc2nc3cccc(Cl)c3n2[C@@H]2CCCCN(C(=O)/C=C/CN(C)C)C2)ccn1 [Nazartinib (EGF816. NVS-816)]	1.87	1.93	1.67	3.18	2.99	1.9
CC(C)(CO)[C@@H](O)C(=O)NCCCO [D panthenol]	1.37	0.791	0.819	1.14	0.659	1.64
CC(C)OC(=O)CCC/C=C\C[C@@H]1[C@@H](CC[C@@H](O)CCc2ccccc2)[C@H](O)C[C@@H]1O [Latanoprost]	1.13	0.914	0.738	1.14	0.925	1.15
COc1cc(N2CCC(N3CCN(C)CC3)CC2)ccc1Nc1ncc(Cl)c(Nc2ccccc2P(C)(C)=O)n1	1.49	2.29	2.68	4.2	1.51	1.74
OC(CNCC(O)C1CCc2cc(F)ccc2O1)C1CCc2cc(F)ccc2O1 (stereo not drawn) [Nebivolol]	1.39	1.67	0.832	1.65	2.26	1.58
CCOC(=O)[C@H]1O[C@@H]1C(=O)N[C@@H](CC(C)C)C(=O)NCCC(C)C [Aloxistatin]	0.731	2.18	1.26	1.17	0.539	0.987
COC(=O)c1cc(OC)c2c(c1-c1c(CO)cc(OC)c3c1OCO3)OCO2 [Bicyclol]	1.47	0.509	2.55	0.898	1.1	1.06
N#CC(c1ccc(Cl)cc1)c1c(Cl)cc(-n2ncc(=O)[nH]c2=O)cc1Cl (stereo not drawn) [Diclazuril]	1.07	1.53	0.762	1.53	2.11	1.22
O=c1[nH]cnc2c1ncn2[C@@H]1O[C@H](CO)[C@@H](O)[C@H]1O [Inosine]	1.3	0.799	0.639	0.936	0.417	1.3
C#C[C@]1(O)CC[C@H]2[C@@H]3CCC4=CCCC[C@@H]4[C@H]3C(=C)C[C@@]21CC [Desogestrel]	0.933	0.431	0.928	0.753	0.742	0.826
C[C@H]1c2cccc(O)c2C(=O)C2=C(O)[C@]3(O)C(=O)C(C(N)=O)=C(O)[C@@H](N(C)C)[C@@H]3[C@@H](O)[C@@H]21 [Doxycycline monohydrate]	0.783	0.495	1.01	0.929	0.637	0.672
O=S(=O)(c1ccccc1)c1cnc2c(N3CCNCC3)cccc2c1	0.96	0.917	0.761	0.827	1.94	0.986
C=CC(=O)Nc1cccc(Oc2nc(Nc3ccc(N4CCN(C)CC4)cc3OC)ncc2Cl)c1	1.32	1.34	1.43	0.99	1.05	1.98
COc1ccc(C[C@@H]2c3cc(OC)c(OC)cc3CC[N@+]2(C)CCC(=O)OCCCCCOC(=O)CC[N@@+]2(C)CCc3cc(OC)c(OC)cc3[C@H]2Cc2ccc(OC)c(OC)c2)cc1OC [Cisatracurium Besylate]	1.42	0.822	0.815	1.11	1.11	1.35
CNCCCC12CCC(c3ccccc31)c1ccccc12 [Maprotiline HCl]	0.958	1.1	1.11	2.09	1.53	0.98

Compound	Euclidean distance [1]	Euclidean distance [2]	Euclidean distance [3]	Euclidean distance [4]	Euclidean distance [5]	Euclidean distance [6]
CCCN1CCCC[C@H]1C(=O)Nc1c(C)cccc1C [Ropivacaine]	1.19	1.64	0.902	1.93	1.18	1.31
COCC[n+]1c2c(n(Cc3cnccn3)c1C)C(=O)c1ccccc1C2=O [YM155 (Sepantronium Bromide)]	5.76	5.14	7.03	5.89	3.26	5.47
O=C(c1ccc(Nc2nccc(-c3cc4ccccc4s3)n2)cc1)N1CCC(N2CCCC2)CC1 [IKK-16 (IKK Inhibitor VII)]	3.91	4.2	3.04	4.35	4.29	4.4
CCOC(=O)C1=C[C@@H](OC(CC)CC)[C@H](NC(C)=O)[C@@H](N)C1 [Oseltamivir phosphate]	0.628	0.678	0.967	1.19	0.883	1.1
CCCCN1CCCCC1C(=O)Nc1c(C)cccc1C (stereo not drawn) [Bupivacaine HCl]	1.38	0.594	1.45	0.904	0.991	1.15
O=C1Nc2ccccc2/C1=C1/Nc2ccccc2C1=O [Indirubin]	1.05	1.12	0.786	0.965	1.58	1.03
CC(=O)OCC[N+](C)(C)C [Acetylcholine iodide]	0.893	0.442	0.869	0.877	0.594	1.19
CC(CNC(=O)c1cccnc1)NC(=O)c1cccnc1 (stereo not drawn) [Nicaraven]	1.31	0.748	1	1	2.29	1.91
CN(C)c1cccc(-c2c3c(=O)n(-c4ccccc4Cl)[nH]c3cc(=O)n2C)c1	1.01	1.99	1.08	0.844	0.852	1.39
Cc1ccc(Nc2nccc(N(C)c3ccc4c(C)n(C)nc4c3)n2)cc1S(N)(=O)=O [Pazopanib]	2.13	1.89	2.31	2.44	1.94	1.78
CCC(CC)(NC(=O)C(C)C)C(=O)N[C@@H](CCCN=C(N)N)C(=O)NC1(C(=O)NC(c2ccc(F)cc2)c2ccc(F)cc2)CCCC1	0.761	0.796	1.14	0.736	0.712	0.893
Cn1nnc(-c2ccc(-c3ccc(N4C[C@H](CO)OC4=O)cc3F)cn2)n1 [Tedizolid]	1.38	1.13	0.583	0.908	1	1.01
Cc1cn([C@@H]2C[C@@H](O)[C@H](CO)O2)c(=O)[nH]c1=O [Telbivudine]	1.15	0.884	0.651	1.53	0.469	1.12
CCCC(CCC)C(=O)O [Divalproex Sodium]	1.31	0.566	0.425	0.846	0.404	0.812
CCOC(=O)[C@H](CCc1ccccc1)N[C@@H](C)C(=O)N1CCC[C@H]1C(=O)O [Enalapril Maleate]	1.04	0.697	0.694	0.816	0.78	1.28
CC(C)N1CCN(c2ccc(Nc3ncc4cc5n(c4n3)C3(CCCCC3)CNC5=O)nc2)CC1	3.19	1.63	2.41	3.71	2.1	2.34
O=c1c(O)c(-c2ccc(O)cc2)oc2cc(O)cc(O)c12 [Kaempferol]	1.49	0.589	0.883	1.36	0.783	1.45
Cc1cc(-c2ccccc2)nnc1NCCN1CCOCC1 [Minaprine dihydrochloride]	0.893	1.02	0.918	1.32	0.555	1.06
CC(C)OC(=O)C1=CN(C(=O)c2ccc(F)c(F)c2)CC(C)(C)c2c1[nH]c1ccccc21	0.816	0.896	0.818	0.982	1.22	1.07
C[C@H](Nc1ncnc2nc[nH]c12)c1cc2cccc(Cl)c2c(=O)n1-c1ccccc1 [Duvelisib (IPI-145. INK1197)]	2.36	1.56	2.77	2.98	1.32	1.91
CCCOC(C(=O)OC1CCN(C)CC1)(c1ccccc1)c1ccccc1 [Propiverine hydrochloride]	1.73	1.08	1.34	1.33	1.39	1.35
COC(=O)Nc1nc2cc(Sc3ccccc3)ccc2[nH]1 [Fenbendazole]	2.61	2.78	3.05	2.21	2.12	2.83
O=C(O)CCCN1CCC(O[C@@H](c2ccc(Cl)cc2)c2ccccn2)CC1 [Bepotastine]	0.883	0.582	0.573	0.639	0.595	0.955
CC(C)NCC(O)COc1ccc(CCOCC2CC2)cc1 (stereo not drawn) [Betaxolol]	0.891	0.384	0.799	0.967	1.64	1.14
